Screening data from PubChem.
Hits are enriched below; roughly 12% of the tested compounds scored in any of these assays.
Calpain2 inh = inhibitors of pig calpain II; purified calpain II, fluorogenic peptide substrate, 30 min; inhibition, % at 16 µM; hit rate 0.37% among 220,000; AID 1236;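 active means inhibition above about 50%, limit read from the data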
ROMK primary = modulates human ROMK potassium channel activity; B-score at 10 µM; Tet-inducible ROMK, thallium flux fluorescence; actives lie on both sides; hit rate 2% among 130,000;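 active means signal ratio slope over the read window, or its plate-corrected B-score, at least 3 SD from the plate mean, either direction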;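 further: B-score of the F/F0 ratio slope over 7 to 12 s after thallium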
Target sequence (P48048 whole entry, looked up): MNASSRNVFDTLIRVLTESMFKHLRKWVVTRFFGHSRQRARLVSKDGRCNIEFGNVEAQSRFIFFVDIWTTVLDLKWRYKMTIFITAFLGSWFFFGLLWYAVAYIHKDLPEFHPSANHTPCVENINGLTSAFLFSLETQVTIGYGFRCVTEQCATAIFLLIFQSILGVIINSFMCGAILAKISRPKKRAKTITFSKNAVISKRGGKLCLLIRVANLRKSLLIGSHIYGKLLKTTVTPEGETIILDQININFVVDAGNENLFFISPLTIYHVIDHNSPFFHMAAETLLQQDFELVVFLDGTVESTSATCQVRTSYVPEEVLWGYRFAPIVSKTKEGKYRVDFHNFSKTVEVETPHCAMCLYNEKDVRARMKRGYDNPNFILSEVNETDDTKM
WT yeast gro inh = growth inhibition of WT yeast, mitochondrial fusion screen | hit rate 2.1% among 190,000 | inhibition, % at 10 µM | mitochondrial fusion phenotypic screen, WT strain; in the data active means inhibition above about 58%; tested in S. cerevisiae
Cl transport mod = KCC2 (human) Cl- transport modulation. KCC2 cells, thallium flux FluoZin-2 fluorescence. B-score of Tl+ flux slope (higher = more flux/activation; lower = inhibition) at 10 µM. hit rate 2.2% among 190,000. AID 1456;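 active means thallium flux slope and its plate-corrected score both differing from the plate sample mean at a set confidence after two filtering rounds, in either direction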;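 further: slope of fluorescence scaled to starting intensity during 10 to 20 s after thallium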
L major viab = inhibitors of Leishmania major promastigote growth. AID 1063. inhibition, % at 10 µM. Leishmania major promastigotes, resazurin fluorescence viability. hit rate 9% among 200,000; in the data active means inhibition above about 50%;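 further: promastigotes grown with compound for 44 hours at 28 °C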
* = called active by the depositor.

What do the screens show for `CN(C(=O)c1ccc(C#N)cc1)c1nnc(-c2cnccn2)s1`?
Calpain2 inh: -30; Cl transport mod: 0.42

Results for Cc1cc2c(NC(=O)Nc3ccc(C(F)(F)F)cc3)cccc2nn1 ?
Calpain2 inh: -18; Cl transport mod: -1.4

Results for O=C(NC(=S)Nc1ccc(Cl)cn1)c1cccs1 ?
Calpain2 inh: -5; WT yeast gro inh: -10; Cl transport mod: 21*; L major viab: -1

What do the screens show for `Oc1[nH]c(=S)sc1/C=C1\C(c2ccccc2)=Nc2ccccc21`?
Calpain2 inh: 17; WT yeast gro inh: -14; Cl transport mod: -2.6; L major viab: 83*

What do the screens show for `CCSc1nnc(NC(=O)NC(C)(C(F)(F)F)C(F)(F)F)s1`?
Calpain2 inh: 6; ROMK primary: -0.88; WT yeast gro inh: 7; Cl transport mod: 0.33; L major viab: -3

What do the screens show for `O=[N+]([O-])c1ccc(NC(=S)NCCc2ccccc2)cc1`?
Calpain2 inh: 11; ROMK primary: -1.6; WT yeast gro inh: 81*; Cl transport mod: -4.8; L major viab: 74*

How did Cc1cc(N2CCN(C)CC2)nc2ccc(NC(=S)N3CCN(c4ccc(Cl)cc4)CC3)cc12 do in these assays?
Calpain2 inh: -80; ROMK primary: 0.26; WT yeast gro inh: 97*; Cl transport mod: -0.14; L major viab: 100*

Results for COc1ccc(C(C(=O)NC(C)(C)C)N(Cc2ccco2)C(=O)CCC(=O)Nc2cc(C)on2)cc1 (stereo not given) ?
Calpain2 inh: 25; WT yeast gro inh: 5; Cl transport mod: -0.14; L major viab: 87*

What do the screens show for `COc1ccc(CN2CCCC(CNC(=O)c3ccc(F)cc3)C2)c(F)c1` (stereo not given)?
Calpain2 inh: -5; ROMK primary: -0.37; WT yeast gro inh: 0; Cl transport mod: 0.021; L major viab: 89*

How did Nc1ncnc(Nc2c(F)cccc2F)n1 do in these assays?
Calpain2 inh: 5; Cl transport mod: -0.0098

How did O=S(=O)(Nc1ccc(Cl)c(C(F)(F)F)c1)c1cnc[nH]1 do in these assays?
Calpain2 inh: 2; WT yeast gro inh: -4; Cl transport mod: 0.21; L major viab: -10

Results for Nc1ccc(C(=O)OCC(=O)Nc2ccc3c(c2)OCO3)cc1[N+](=O)[O-] ?
Calpain2 inh: 30; WT yeast gro inh: -2; Cl transport mod: -0.067; L major viab: 69*

Results for CCOc1ccc(/C(O)=C2/C(=O)C(=O)N(c3ncccn3)C2c2ccccc2)cc1 (stereo not given) ?
Calpain2 inh: 4; ROMK primary: 0.31; WT yeast gro inh: -12; Cl transport mod: -0.75; L major viab: -7

What do the screens show for `O=C(NC1CC1)C1CCN(Cc2cnn(-c3ccccc3)c2-n2cccc2)CC1`?
Calpain2 inh: -17; ROMK primary: -0.24; WT yeast gro inh: 3; Cl transport mod: 1.4; L major viab: 39

Results for Cc1ccccc1-n1nc2c(c1NC(=O)/C=C\c1ccc3c(c1)OCO3)CSC2 ?
Calpain2 inh: -103; ROMK primary: -0.013; WT yeast gro inh: 32; Cl transport mod: 0.2; L major viab: 68*

How did O=C(NC(CSCc1ccccc1)C(=O)N/N=C/c1ccc(O)cc1O)c1ccc([N+](=O)[O-])cc1 (stereo not given) do in these assays?
Calpain2 inh: -25; ROMK primary: 0.18; WT yeast gro inh: 9; L major viab: 100*

How did COc1ccc(-c2nc3ccccc3nc2-c2ccccc2)cc1 do in these assays?
Calpain2 inh: 0; ROMK primary: -1.6; WT yeast gro inh: 40; Cl transport mod: -0.13; L major viab: 18

How did O=C(NCCCN1CCCC1)c1ccc2c(c1)N(Cc1ccccc1)CCS2 do in these assays?
Calpain2 inh: -12; Cl transport mod: -0.91

Results for COc1ccc(C(C(=O)NC(C)(C)C)N(Cc2ccc(C)cc2)C(=O)CCC(=O)Nc2cc(C)on2)cc1 (stereo not given) ?
Calpain2 inh: -29; ROMK primary: -1.5; WT yeast gro inh: -1; Cl transport mod: 0.82; L major viab: 94*

Results for O=[N+]([O-])c1ccc(/C=N/N/C(=N/c2ccccn2)c2ccccn2)cc1 ?
Calpain2 inh: 9; WT yeast gro inh: -3; Cl transport mod: 1.4; L major viab: 0

How did O=C(O)CC12CC3CC(C1)CC(n1ncc(NCc4ccc5c(c4)OCO5)c(Cl)c1=O)(C3)C2 do in these assays?
Calpain2 inh: -18; ROMK primary: 0.81; WT yeast gro inh: -4; Cl transport mod: -0.58; L major viab: -1

How did Cc1cccc(C(=O)NC(=S)N2CCc3ccccc3C2)c1 do in these assays?
Calpain2 inh: 31; ROMK primary: 9.1*; WT yeast gro inh: 52; Cl transport mod: 125*; L major viab: -8
